# Many of the other results were omitted from the sample, so the strongest signals are more common in it than they were.
# B1: Arath Fbox (Arabidopsis thaliana), NP_178341.1 (protein)
# chain: EFTWGRKRRVKSESSPFDSFPEDCISYIISFTNPRDACVAATVSKTFESTVKSDIIWEKFLPADYESLIPPSRVFSSKKELYFSLCNDPVLFDDDKKSVWLEKASGKRCLMLSAMNLSIIWGDNPQYWQWIPIPESRFEKVAKLRDVCWFEIRGRTNTRVLSPRTRYSAYIVFKGVDKCYGFQNVAIEAAVGVVGQEPSRRLICFSEAIRRGRRNVVKPKQREDGWMEIELGEFFNDGGIMDNDEIEMSALETKQLNRKCGLIIQGIEIRPAKILAAAAASFLEQKLISEEDLNSAVDHHHHHH
# Assays:
# Assay in all cases: glycan array binding signal (z-score within array); higher = stronger binding
# Settings in all cases: glycan notation: IUPAC condensed, linker removed
# [1] = target: Gal3S(b1-4)Glc
# Procedure, shortened: (§1)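 The binding signal is a Z-score computed within each array. Data were drawn from 3228 arrays in the Consortium for Functional Glycomics database, restricted to those with a known protein sequence. Scores were averaged over arrays of the same protein sequence at different concentrations or buffers, and over linkers, and negative values can be taken as non-binding.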
# [2] = target: Gal3S(b1-4)[Fuc(a1-3)]GlcNAc6S
# Procedure, shortened: as §1
# [3] = target: GalNAc(b1-3)Gal(a1-4)Gal(b1-4)GlcNAc(b1-3)Gal(b1-4)Glc
# Procedure, shortened: as §1
# [4] = target: GalNAc(b1-4)Gal(b1-4)Glc
# Procedure, shortened: as §1
# [5] = target: GlcNAc(b1-2)Man(a1-3)[GlcNAc(b1-2)Man(a1-6)]Man(b1-4)GlcNAc(b1-4)[Fuc(a1-6)]GlcNAc
# Procedure, shortened: as §1
# [6] = target: GlcNAc(b1-2)[GlcNAc(b1-6)]Man(a1-6)[GlcNAc(b1-2)Man(a1-3)]Man(b1-4)GlcNAc(b1-4)GlcNAc
# Procedure, shortened: as §1
# [7] = target: GlcNAc(b1-3)Gal(b1-4)GlcNAc(b1-2)[GlcNAc(b1-3)Gal(b1-4)GlcNAc(b1-6)]Man(a1-6)[GlcNAc(b1-3)Gal(b1-4)GlcNAc(b1-2)Man(a1-3)]Man(b1-4)GlcNAc(b1-4)GlcNAc
# Procedure, shortened: as §1
# [8] = target: GlcNAc(b1-3)Gal(b1-4)GlcNAc(b1-3)Gal(b1-4)GlcNAc(b1-3)GalNAc
# Procedure, shortened: as §1
# [9] = target: Man(a1-3)[Man(a1-6)]Man(b1-4)GlcNAc(b1-4)GlcNAc
# Procedure, shortened: as §1
# [10] = target: Man(a1-3)[Man(a1-6)]Man(b1-4)GlcNAc(b1-4)[Fuc(a1-6)]GlcNAc
# Procedure, shortened: as §1
# [11] = target: Neu5Ac(a2-3)Gal(b1-3)GlcNAc(b1-2)Man
# Procedure, shortened: as §1
# [12] = target: Neu5Ac(a2-3)Gal(b1-3)GlcNAc(b1-6)GalNAc
# Procedure, shortened: as §1
# [13] = target: Neu5Ac(a2-3)Gal(b1-3)[Fuc(a1-4)]GlcNAc
# Procedure, shortened: as §1
# [14] = target: Neu5Ac(a2-3)Gal(b1-3)[Fuc(a1-4)]GlcNAc(b1-3)Gal(b1-3)[Fuc(a1-4)]GlcNAc
# Procedure, shortened: as §1
# [15] = target: Neu5Ac(a2-3)Gal(b1-4)GlcNAc(b1-2)[Neu5Ac(a2-3)Gal(b1-4)GlcNAc(b1-6)]Man(a1-6)[Neu5Ac(a2-3)Gal(b1-4)GlcNAc(b1-2)Man(a1-3)][GlcNAc(b1-4)]Man(b1-4)GlcNAc(b1-4)GlcNAc
# Procedure, shortened: as §1
# [16] = target: Neu5Ac(a2-3)Gal(b1-4)GlcNAc(b1-3)Gal(b1-4)GlcNAc(b1-2)Man(a1-3)[Neu5Ac(a2-3)Gal(b1-4)GlcNAc(b1-3)Gal(b1-4)GlcNAc(b1-2)Man(a1-6)]Man(b1-4)GlcNAc(b1-4)GlcNAc
# Procedure, shortened: as §1
# [17] = target: Neu5Ac(a2-3)Gal(b1-4)[Fuc(a1-3)]GlcNAc(b1-3)GalNAc
# Procedure, shortened: as §1
# [18] = target: Neu5Ac(a2-3)Gal6S(b1-4)GlcNAc
# Procedure, shortened: as §1
# [19] = target: Neu5Ac(a2-3)Gal6S(b1-4)[Fuc(a1-3)]GlcNAc
# Procedure, shortened: as §1
# [20] = target: Neu5Ac(a2-3)[Neu5Ac(a2-6)]GalNAc
# Procedure, shortened: as §1
# [21] = target: Neu5Ac(a2-6)Gal(b1-4)GlcNAc(b1-2)Man(a1-3)[GlcNAc(b1-4)][Neu5Ac(a2-6)Gal(b1-4)GlcNAc(b1-2)Man(a1-6)]Man(b1-4)GlcNAc(b1-4)GlcNAc
# Procedure, shortened: as §1
# [22] = target: Neu5Ac(a2-6)Gal(b1-4)GlcNAc(b1-2)Man(a1-3)[Neu5Ac(a2-6)Gal(b1-4)GlcNAc(b1-2)Man(a1-6)]Man(b1-4)GlcNAc(b1-4)GlcNAc
# Procedure, shortened: as §1
# [23] = target: Neu5Ac(a2-6)Gal(b1-4)GlcNAc(b1-2)Man(a1-6)[Gal(b1-4)GlcNAc(b1-2)Man(a1-3)]Man(b1-4)GlcNAc(b1-4)GlcNAc
# Procedure, shortened: as §1
# [24] = target: Neu5Ac(a2-6)Gal(b1-4)GlcNAc(b1-2)[Neu5Ac(a2-6)Gal(b1-4)GlcNAc(b1-4)]Man(a1-3)[GlcNAc(b1-4)][Neu5Ac(a2-6)Gal(b1-4)GlcNAc(b1-2)[Neu5Ac(a2-6)Gal(b1-4)GlcNAc(b1-6)]Man(a1-6)]Man(b1-4)GlcNAc(b1-4)GlcNAc
# Procedure, shortened: as §1
# [25] = target: Neu5Ac(a2-8)Neu5Ac(a2-3)[GalNAc(b1-4)]Gal(b1-4)Glc
# Procedure, shortened: as §1
# [26] = target: Neu5Ac9Ac(a2-6)Gal(b1-4)GlcNAc
# Procedure, shortened: as §1
# [27] = target: Neu5Gc(a2-6)Gal(b1-4)GlcNAc
# Procedure, shortened: as §1
binder,measurement,setting,value
B1,glycan array binding signal (z-score),[1],1
same,glycan array binding signal (z-score),[2],2.7
same,glycan array binding signal (z-score),[3],-0.087
same,glycan array binding signal (z-score),[4],0.06
same,glycan array binding signal (z-score),[5],0.585
same,glycan array binding signal (z-score),[6],-0.389
same,glycan array binding signal (z-score),[7],0.161
same,glycan array binding signal (z-score),[8],-0.761
same,glycan array binding signal (z-score),[9],-0.721
same,glycan array binding signal (z-score),[10],-0.72
same,glycan array binding signal (z-score),[11],-0.092
same,glycan array binding signal (z-score),[12],-0.024
same,glycan array binding signal (z-score),[13],-0.597
same,glycan array binding signal (z-score),[14],0.221
same,glycan array binding signal (z-score),[15],-0.75
same,glycan array binding signal (z-score),[16],2.64
same,glycan array binding signal (z-score),[17],2.69
same,glycan array binding signal (z-score),[18],-0.45
same,glycan array binding signal (z-score),[19],-0.559
same,glycan array binding signal (z-score),[20],-0.205
same,glycan array binding signal (z-score),[21],-0.647
same,glycan array binding signal (z-score),[22],-0.41
same,glycan array binding signal (z-score),[23],3.21
same,glycan array binding signal (z-score),[24],-0.533
same,glycan array binding signal (z-score),[25],-0.467
same,glycan array binding signal (z-score),[26],-0.681
same,glycan array binding signal (z-score),[27],2.49
